In PubChem BioAssay AID2553 (Johns Hopkins Ion Channel Center, 2010):
Hit rate of the full screen: of about 310,000 compounds, about 3,300 (1.1%) were called active. This is one part of a sample in which actives are shown more often than they occur.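 How the source made its calls: active means B-score under library mean minus 3 SD, initial fluorescence not abnormally high, positive integrated signal ratio; inactive means the rest.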

The molecules below were run against Short transient receptor potential channel 6 (Mus musculus) (UniProt Q61143) (assay: mouse TRPC6 channel inhibitors, primary screen, cell-based, HEK293, membrane potential dye (AID 2553;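 on B-score: B-score derived from integrated fluorescence ratio over the kinetic read; more negative B-score means stronger inhibition of depolarization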)). Details: ACh-evoked depolarization, at 10 µM; active compounds read low.
Sequence of Short transient receptor potential channel 6 (Mus musculus) (Q61143 whole entry, looked up): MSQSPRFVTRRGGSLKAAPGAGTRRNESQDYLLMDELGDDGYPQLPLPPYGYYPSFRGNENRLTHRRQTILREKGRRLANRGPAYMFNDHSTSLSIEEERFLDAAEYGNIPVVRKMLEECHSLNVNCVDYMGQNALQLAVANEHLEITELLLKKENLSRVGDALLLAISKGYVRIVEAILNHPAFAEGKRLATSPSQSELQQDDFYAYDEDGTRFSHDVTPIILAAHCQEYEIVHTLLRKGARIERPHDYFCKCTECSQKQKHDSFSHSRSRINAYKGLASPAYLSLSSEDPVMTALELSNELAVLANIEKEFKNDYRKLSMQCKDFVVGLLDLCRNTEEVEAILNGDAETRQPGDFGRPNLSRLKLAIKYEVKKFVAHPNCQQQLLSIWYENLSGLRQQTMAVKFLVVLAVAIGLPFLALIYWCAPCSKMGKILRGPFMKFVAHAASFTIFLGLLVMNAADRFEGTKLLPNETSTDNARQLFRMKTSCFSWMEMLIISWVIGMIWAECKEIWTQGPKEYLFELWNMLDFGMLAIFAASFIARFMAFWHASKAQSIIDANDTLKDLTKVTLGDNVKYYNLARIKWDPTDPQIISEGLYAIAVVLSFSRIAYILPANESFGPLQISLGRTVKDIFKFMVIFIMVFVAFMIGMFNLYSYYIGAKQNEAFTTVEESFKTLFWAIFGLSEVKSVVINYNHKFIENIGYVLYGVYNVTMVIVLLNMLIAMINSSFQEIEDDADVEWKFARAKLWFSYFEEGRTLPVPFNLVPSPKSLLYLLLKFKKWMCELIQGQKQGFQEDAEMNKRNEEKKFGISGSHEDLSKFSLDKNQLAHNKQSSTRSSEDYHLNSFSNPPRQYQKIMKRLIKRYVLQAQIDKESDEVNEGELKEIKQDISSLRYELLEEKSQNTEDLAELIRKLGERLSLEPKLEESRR
With `CN(C)c1ccc(C2Nc3ccccc3C(=O)N2NS(=O)(=O)c2ccccc2)cc1` (stereo unspecified) the B-score was “inactive”.
In the case of `CN1CC(c2ccccc2)C2(COc3ccccc3C2=O)C12C(=O)Nc1ccccc12` (stereo unspecified), the B-score is reported as “inactive”.
`CC1(C)COC(c2cccn2Cc2ccccc2Cl)=N1` was tested, and the B-score was “inactive”.
`Cc1cc(OCCCCOc2ccc(C#N)cc2)ccc1[N+](=O)[O-]` was tested, and the B-score was “inactive”.
In the case of `O=S(=O)(Nc1cccc(Oc2ccc(Cl)cc2)n1)c1ccc(F)cc1`, the B-score is reported as “inactive”.
`Cc1nnc(SCC(=O)N2CCN(c3ccccc3)CC2)n1-c1ccccc1` was tested, and the B-score was “inactive”.
`CN(Cc1cccc2ncccc12)C(=O)CC1C(=O)NCCN1Cc1ccc(F)cc1` (stereo unspecified) was tested, and the B-score was “inactive”.
For `Cc1ccc(NC(=O)CN(C)Cc2ccc(F)cc2)c([N+](=O)[O-])c1`, the B-score was “inactive”.
For `CCOC(=O)N1CCN(C(=S)Nc2ccc(C)cc2C)CC1`, the B-score was “inactive”.
With `CC(C)C(c1nnnn1CCc1ccccc1)N1CCN(C(=O)c2ccco2)CC1` (stereo unspecified) the B-score was -6.03 (active).
With `Cc1nn(C)cc1C(=O)c1ccccc1` the B-score was “inactive”.
With `C/C(=N\Nc1nc2ccccc2[nH]1)c1cccs1` the B-score was -13.6 (active).
`O=C(N/N=C\c1cccnc1)c1cc(-c2ccccc2)nc2c(Cl)cccc12` was tested, and the B-score was “inactive”.
`COc1cccc(CC(=O)N2CCCC(CCC(=O)N3CCN(c4ccccn4)CC3)C2)c1` (stereo unspecified) was tested, and the B-score was “inactive”.
With `Cc1nc(N=C(N)N)nc2c(C)cccc12` the B-score was -7.08 (active).
For `Cc1ccc2c(c1)N(CC(=O)N1CCCC(C)C1)C(=O)CO2` (stereo unspecified), the B-score was “inactive”.
In the case of `COc1cc(/C=C/C(=O)N2c3ccccc3Sc3ccc(C(F)(F)F)cc32)cc(OC)c1OC`, the B-score is reported as “inactive”.
`CC(NC(=O)CCC(=O)N1CCN(S(=O)(=O)c2ccc(Cl)cc2)CC1)c1ccccc1` (stereo unspecified) was tested, and the B-score was “inactive”.
With `O=C(CSc1nnc(SCc2ccc(Cl)cc2)s1)N/N=C/c1ccccc1Cl` the B-score was “inactive”.
With `Cc1nnc(SCc2ccc(C(=O)c3ccc(Cl)cc3)o2)n1-c1ccccc1` the B-score was -6.02 (active).
For `Cc1ccc(-c2cc(C(=O)NC3CCN(Cc4ccccc4)CC3)c3ccccc3n2)cc1`, the B-score was “inactive”.
In the case of `CCc1ccc(N2CC(C(=O)Nc3ccc(S(=O)(=O)Nc4nccs4)cc3)CC2=O)cc1` (stereo unspecified), the B-score is reported as “inactive”.
`COc1cc(NC(=O)CCS(=O)(=O)c2ccc3c(c2)oc(=O)n3C)cc(OC)c1` was tested, and the B-score was “inactive”.
With `N=c1n(CCc2ccccc2)c2ccccc2n1Cc1ccccc1F` the B-score was -5.3 (active).
With `Cc1c(CCO)sc[n+]1CC(=O)OC12CC3CC(CC(C3)C1)C2` the B-score was “inactive”.
With `CCNC(=O)Nc1ccc(S(=O)(=O)Nc2cnc(C)nc2C)cc1` the B-score was “inactive”.
For `O=S(=O)(Cc1nnnn1-c1ccccc1)c1ccccc1`, the B-score was “inactive”.
`N=c1c2c(-c3ccccc3)c(-c3ccccc3)n(Cc3ccccc3)c2ncn1CCCO` was tested, and the B-score was -7.35 (active).
With `Cc1cc(C)c2nc(-c3ccco3)cc(C(=O)O)c2c1` the B-score was “inactive”.
With `CCCCC(=O)Nc1ccc(C(=O)NCCCn2ccnc2)cc1` the B-score was “inactive”.
For `O=C(NNS(=O)(=O)c1ccc(Cl)cc1)C1CCN(Cc2ccccc2)CC1`, the B-score was -7.9 (active).
In the case of `Cc1ccccc1Nc1scc(-c2ccc(Br)cc2)[n+]1-c1ccccc1C`, the B-score is reported as “inactive”.
`Cc1ccc(C(=O)Oc2ccc(C(=S)N3CCOCC3)cc2)cc1` was tested, and the B-score was “inactive”.
With `CCOC(=O)c1cc2c(n(-c3ccc(C)cc3)c1=O)CCCC2=O` the B-score was “inactive”.
`Cc1[nH]c2c(C(=O)N3CCCC(CCC(=O)NCc4ccccc4F)C3)cccc2c1C` (stereo unspecified) was tested, and the B-score was “inactive”.
`Cc1ccc(NC(=S)Nc2ccc(F)cc2)cc1` was tested, and the B-score was “inactive”.
`O=C(NCc1ccc2c(c1)OCO2)c1c(O)nc2sccn2c1=O` was tested, and the B-score was “inactive”.
`CS(=O)(=O)N(CC(O)Cn1c2ccccc2c2ccccc21)c1cccc2ccccc12` (stereo unspecified) was tested, and the B-score was “inactive”.
For `COc1ccc(C(=O)C2CCCN(Cc3ccc4nonc4c3)C2)c(C)c1` (stereo unspecified), the B-score was “inactive”.
`CC(C)Cc1nc(N2CCOCC2)c(C#N)c2c1CCC2` was tested, and the B-score was “inactive”.
In the case of `CC1CC(C)CN(C/C=C/c2ccccc2[N+](=O)[O-])C1` (stereo unspecified), the B-score is reported as -10.9 (active).
For `CCCCNC(=O)C1CCC(CNS(=O)(=O)c2ccc(NC(C)=O)cc2)CC1` (stereo unspecified), the B-score was “inactive”.
With `Cn1cnnc1Sc1ccc(CN2CCN(C3CCCC3)C(CCO)C2)o1` (stereo unspecified) the B-score was “inactive”.
`CCOCCCNc1nc(-c2ccccc2)nc2ccccc12` was tested, and the B-score was “inactive”.
For `CCOC(=O)c1cc(NC(=O)c2ccc(Cl)cc2)c(=O)oc1-c1ccccc1`, the B-score was “inactive”.
With `N=c1c2c3c(sc2ncn1CCCN1CCOCC1)CCCCC3` the B-score was -5.61 (active).
In the case of `CN1CCN(c2ccc([N+](=O)[O-])c(Sc3nc4ccccc4[nH]3)c2)CC1`, the B-score is reported as -5.53 (active).
`CC(=O)c1ccc(S(=O)(=O)Nc2ccc(C(=O)NCC(c3ccccc3)N(C)C)cc2)cc1` (stereo unspecified) was tested, and the B-score was “inactive”.
With `CC(C)CNC(=S)Nc1ccc(F)cc1` the B-score was “inactive”.
For `Cc1cc(Br)ccc1NC(=O)CN(C)C(=O)CN1C(=O)NC2(CCCC2)C1=O`, the B-score was “inactive”.
`Cc1nc2ccc(C(=O)N3CCN(c4ccccc4)CC3)cc2s1` was tested, and the B-score was “inactive”.
In the case of `CCN(CC)S(=O)(=O)c1ccc(N2CC(C(=O)NCc3cccnc3)CC2=O)cc1` (stereo unspecified), the B-score is reported as -6.5 (active).
`OCCC1CN(Cc2ccc3nsnc3c2)CCN1C1CCCCC1` (stereo unspecified) was tested, and the B-score was -5.65 (active).
`COc1ccc(Br)cc1/C=N/Nc1ccc(Cl)c(C(=O)O)c1` was tested, and the B-score was “inactive”.
In the case of `CCCCN=C(N)/C(C(=O)OCC)=C(\O)c1ccc(OC)cc1`, the B-score is reported as “inactive”.
With `CC(Nc1nc(N2CCOCC2)nc2ccccc12)c1ccccc1` (stereo unspecified) the B-score was “inactive”.
In the case of `CCN1C(=S)N[C@@H](CCc2ccccc2)[C@H](C(=O)OC)[C@H]1C`, the B-score is reported as “inactive”.
With `O=C(CN1CCOC1=O)N1CCCC(Nc2ccc(F)c(F)c2)C1` (stereo unspecified) the B-score was “inactive”.
With `O=C(O)C1CCCCC1C(=O)N1CCN(S(=O)(=O)c2ccc(F)cc2)CC1` (stereo unspecified) the B-score was “inactive”.
In the case of `COc1ccccc1N1CC(C(=O)Nc2nnc(SCC(=O)NC(C)C)s2)CC1=O` (stereo unspecified), the B-score is reported as “inactive”.
In the case of `CCOCCCNCc1cc(Br)ccc1OCC`, the B-score is reported as “inactive”.
In the case of `CC(C)CCNC(=O)C(C)N(C(=O)Cn1nnc(-c2ccc(F)cc2)n1)C1CCCC1` (stereo unspecified), the B-score is reported as “inactive”.
For `O=C(Nc1cccc(Cl)c1)c1cc([N+](=O)[O-])ccc1N1CCN(CCO)CC1`, the B-score was “inactive”.
For `CCOC(=O)C1CCN(Cc2c(C(=O)N3CCOCC3)nc3c(C)cccn23)CC1`, the B-score was “inactive”.
For `COc1ccc(CNC(=O)c2cc3c(=O)n4ccccc4nc3n(CC3CCCO3)c2=N)cc1` (stereo unspecified), the B-score was -7.34 (active).
With `CC(C)C(=O)N1c2ccccc2NC2=C(C(=O)CCC2)C1c1ccc(N(C)C)cc1` (stereo unspecified) the B-score was “inactive”.
With `O=C(Nc1ccc(OCC(=O)N2CCOCC2)cc1)c1cc(F)c(F)cc1Cl` the B-score was “inactive”.
In the case of `COc1ccc(-c2ccc3nnc(SCC(=O)Nc4ccc(NC(C)=O)cc4)n3n2)cc1`, the B-score is reported as “inactive”.
For `CCCOc1ccc(C2c3c(oc4cc(C)c(C)cc4c3=O)C(=O)N2CCCN2CCOCC2)cc1` (stereo unspecified), the B-score was “inactive”.
For `Cc1cc2c(cc1S(=O)(=O)CCC(=O)NCc1ccccc1)OCC(=O)N2`, the B-score was “inactive”.
`COC(=O)c1cc(-c2cccs2)nc2ccccc12` was tested, and the B-score was “inactive”.
`CC12C(=O)N(c3ccccc3)C(=O)C1C(c1ccccc1)N1CCCN12` (stereo unspecified) was tested, and the B-score was “inactive”.
In the case of `Cc1cc(Nc2ccc(N3CCOCC3)cc2)c2cccc(C)c2n1`, the B-score is reported as -7.55 (active).
In the case of `COc1ccc(NC(=O)CSc2nnc(-c3ccccc3F)n2C2CC2)cc1S(N)(=O)=O`, the B-score is reported as “inactive”.
`NNC(=O)C1CCCn2c1nc1sc3c(c1c2=O)CCCC3` (stereo unspecified) was tested, and the B-score was “inactive”.
In the case of `CCOC(=O)C1=NN(c2ccc(Cl)cc2)/C(=C/C2=NCCc3cc(OC)c(OC)cc32)S1`, the B-score is reported as -5.5 (active).
`N#C/C(=C1/CCCN1)c1ccccn1` was tested, and the B-score was “inactive”.
In the case of `COCCCN1C(=O)C(=O)/C(=C(/O)c2ccc(S(=O)(=O)N3CCOCC3)cc2)C1c1ccc(F)cc1` (stereo unspecified), the B-score is reported as “inactive”.
`CCN(CC)CCn1c2ccc(Cl)cc2c2nc(C)sc21` was tested, and the B-score was -7.92 (active).
In the case of `CCCCN(C)CCCNC(=O)c1cc(-c2cccs2)nc2ccccc12`, the B-score is reported as -6.6 (active).
In the case of `COc1ccc(OCc2cc(C(=O)N3CCCC3)no2)c2ccccc12`, the B-score is reported as “inactive”.
`COc1ccc(COCCN2CCN(S(=O)(=O)c3ccccc3)CCC2=O)cc1` was tested, and the B-score was “inactive”.
In the case of `COc1ccccc1/C=C/CN1CCC(CO)(Cc2ccccc2)CC1`, the B-score is reported as “inactive”.
With `O=[N+]([O-])c1ccccc1/C=C/CN1CCC(O)CC1` the B-score was “inactive”.
In the case of `c1ccc(C2CNCc3c2ccc2ccccc32)cc1` (stereo unspecified), the B-score is reported as -5 (active).
For `CCN(C(=O)COC(=O)c1ccc(COc2ccc3c(C)cc(=O)oc3c2)cc1)C1CCS(=O)(=O)C1` (stereo unspecified), the B-score was “inactive”.
With `CC(C)c1ccc(OCC(O)CN2CCN(c3ccccn3)CC2)cc1` (stereo unspecified) the B-score was “inactive”.
`C/C(=N\NC(=O)C1(C)CC1(Br)Br)c1ccc(C)cc1C` (stereo unspecified) was tested, and the B-score was “inactive”.
In the case of `COc1ccc(/C=C/C(=O)OCC(=O)NCc2cccs2)cc1OC`, the B-score is reported as “inactive”.
For `COc1ccccc1CN1CCN(C(c2ccccc2)c2ccccc2)CC1`, the B-score was “inactive”.
In the case of `CCN(CCCNC(=O)c1ccc2c(c1)NC(=O)CN2C)c1cccc(C)c1`, the B-score is reported as “inactive”.
In the case of `S=C(NCc1ccc(Cl)cc1)NC12CC3CC(CC(C3)C1)C2`, the B-score is reported as -5.21 (active).
For `O=C1C2N=NN(CC(=O)N3N=C(c4cccc5ccccc45)CC3c3ccccc3)C2C(=O)N1c1ccccc1` (stereo unspecified), the B-score was “inactive”.
With `Cc1onc(C(=O)NN)c1C(=O)N1CCN(C(c2ccccc2)c2ccccc2)CC1` the B-score was “inactive”.
With `CCCCc1nc(NCCN)c(C#N)c2c1CSC(C)(C)C2` the B-score was -5.09 (active).
`Cc1nc(SCc2ccc(F)cc2)c([N+](=O)[O-])[nH]1` was tested, and the B-score was “inactive”.
`COc1ccc(-c2cc(C(=O)N(C)Cc3ccccc3)c3ccccc3n2)cc1` was tested, and the B-score was “inactive”.
`Cc1nn(-c2ccc([N+](=O)[O-])cc2)c(N)c1-c1ccccc1` was tested, and the B-score was “inactive”.
With `Cc1cc(OCC(=O)N(C)c2c(N)n(Cc3ccccc3)c(=O)[nH]c2=O)c(C(C)C)cc1Cl` the B-score was “inactive”.
`Cc1csc2ncc(C(=O)N(Cc3ccccc3)c3ccccn3)c(=O)n12` was tested, and the B-score was “inactive”.
`Cc1ccc(S(=O)(=O)C2(S(=O)(=O)c3ccc(C)cc3)CCCC2)cc1` was tested, and the B-score was “inactive”.
